In the supplement of paper PMC6555819:

Columns and labels:
Test in all cases: PBM binding z-score (relative to random genomic background probes); higher = stronger binding; sequences stand for … in GC…GCGATTGACAGCGTAGAATGAAGG
[1] = tested on: RARb homodimer (NR concentration 270 nM)
Outline: (§1)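 On custom Agilent 4×180K arrays, double-stranded probes with 34-nt variable regions carried direct-repeat seeds, single-nucleotide variants, half-site ablations or random human genomic background. Ligand-free nuclear receptor dimers were applied for 1 h, and binding was read with antibodies against each partner (one per run). Binding z-scores come from regression-normalized fluorescence, with the random background probes as reference.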

[2] = tested on: RARg:RXRa (NR concentration 270 nM, RXRa partner concentration 90 nM)
Outline: as §1

[3] = tested on: RARg homodimer (NR concentration 270 nM)
Outline: as §1

[4] = tested on: RXRa DBDmut IVT, anti-RXR (DBD mutation: RXRa K156A/R161A, NR concentration 90 nM)
Outline: as §1

[5] = tested on: RXRa homodimer (NR concentration 180 nM)
Outline: as §1

[6] = tested on: THRa:RXRa (NR concentration 90 nM, RXRa partner concentration 90 nM)
Outline: as §1

[7] = tested on: THRa homodimer (NR concentration 90 nM)
Outline: as §1

[8] = tested on: VDR homodimer (NR concentration 270 nM)
Outline: as §1

Sequence	PBM binding z-score [1]	PBM binding z-score [2]	PBM binding z-score [3]	PBM binding z-score [4]	PBM binding z-score [5]	PBM binding z-score [6]	PBM binding z-score [7]	PBM binding z-score [8]
CCACACAGGTGAAAGGTAACTCAGTCTGGTACGC	1.05	1.5	0.76	0.262	2.32	1.06	0.165	-0.208
GGAACGAGGGCAAGTTGATAGCAGAGTTTGATGG	1.67	1.68	2.25	2.42	0.781	1.3	0.0645	1.9
GCGACTGGGGCAAAGCAGGTTACCACAAGGTTGG	1.08	0.456	0.439	-0.219	0.39	3.04	-0.328	-0.626
TCGAGTAGCTTACCAATGGGGCATTCAGCTTTCT	-0.454	-0.745	-0.826	0.345	-0.307	-1.44	-0.855	-0.692
ATATGTAGGTTATCGGGTCATTAAGTTTGCGCAT	3.05	3.13	2.3	1.7	3.23	3.25	2.55	4.46
TGAATCAGGTTATAAGATCAGGGAACGTTGCAAA	-0.228	0.24	0.42	-0.671	0.358	0.505	-0.129	0.0493
AATACAGGGTCATTGTAGGCCAGAGTACGCACAG	3.31	5.16	4.36	4.12	6.15	4.59	0.994	3.75
TCTTGTAGATAAGCAGGTTAAGAAAGCTGGCCAA	-0.166	-0.153	-0.231	0.319	0.245	0.129	-0.622	-0.0851
ATCTCTAGGTAAAGATAGTTCACTGAATGCAAAT	1.54	1.1	1.18	0.234	0.828	1.31	0.149	1.13
TCTTGTAGATGAAAGGTTAAGAAAGCCGAAGCCT	1.17	1.2	0.987	1.1	2.39	0.806	-0.431	-0.24
CGAACGAGGGCATGAGTGGATAGCAAATGCCGAT	0.496	1.27	1.61	2.02	0.916	1.04	-0.129	0.792
GATACAGGGTCAGCTAGAGGCCCGAGTATGGAAA	2.47	4.74	3.86	1.21	4.25	2.49	0.0608	0.402
TCATGTAGGTAAAAGGTGAAAGTCGGTGTGGTAA	2.05	1.81	0.855	1.49	2.61	1.75	0.569	0.332
TTACCAAGGTGAAGGTCGTTGATCCCTCTGTAGA	1.7	1.29	1.32	0.0227	1.7	2.34	1.1	1.15
AGTCAAAGTTCAGGACGAAGTAACGTAAAGCACG	2.72	3.82	4.58	2.8	2.71	1.95	0.0307	1.27
AGATTGAGGTTAAGATCAGGGAAACAGAATACAT	1.42	2.1	1.78	1.36	2.48	2.7	1.12	0.928
TAGCCTAGGTCATGGGGCAGTATACCACGCGAAC	2.71	4.3	4.2	0.354	3.61	3.23	1.44	0.585

Sequence	PBM binding z-score [1]	PBM binding z-score [2]	PBM binding z-score [3]	PBM binding z-score [4]	PBM binding z-score [5]	PBM binding z-score [6]	PBM binding z-score [7]	PBM binding z-score [8]
GCTGGCAGGCCATTTGGGTCACTCAATGACGGGC	1.88	0.91	1.54	-0.405	0.855	1.86	0.617	0.646
AGAACGAGGGCAGGCTGAGTTGATAGCAGAGTAG	0.683	0.569	1.17	0.639	0.342	0.523	-0.552	0.453
TCGGCTAGGTCAGTTGGTCAGCTAACGAGCTGCC	2.79	2.88	3.91	0.368	0.942	1.14	-0.051	-0.233
CGAAGTAGGTCAAGGACAGTGAATCTCCGCACGC	3.17	3.94	4.66	1.45	2.92	3.07	1.51	0.462
ATCTCTAGGTAAGACTCCGTTCAGTGAAGAACGC	0.62	0.111	0.108	0.35	-0.00325	0.381	0.809	0.435
CCTTACGGGTCACTCCAGGTTACAGCATCGGAGT	3.31	4.27	4.33	1.46	4.26	5.28	0.933	1.56
TCTTGTAGATCAGCAGATTAAGAAAGCTGGCCAA	-0.767	-0.275	-0.543	0.615	-0.121	-0.329	-0.892	-0.178
AGAATGAGGTTTTACGTAGATCAGGGAAGAAAGT	-0.169	-0.132	0.114	0.185	-0.108	0.3	0.0915	0.172
TCTATTAGTTGAAGTGCAACCGACGAGTCCGTTT	0.42	0.379	0.172	1.58	0.754	0.107	0.145	1.83
TAGCCTAGGTCCTGCGGGCCAGTATAGTGTCGGC	-0.744	-0.626	-0.818	-1.46	-0.822	-1.56	-0.966	-0.992
GCGACTGGGGCGAAGCAGGTTACCATAAGGTTGG	0.22	-0.0926	-0.296	-1.11	0.0577	1.5	-0.185	-0.569
TAGCCTAGGTCCGATCGGGCCAGTATACGCTATA	-0.854	-0.722	-0.738	-0.969	-0.677	0.334	-0.898	-0.952
ATCGAAAGGTCGAACGTGAGTATACCCACCCGAA	2.3	3.98	3.79	1.83	4.08	1.89	-0.12	0.989
CCTCGAAGGACAACAGGAGGTCAGAGCTGCCAGA	3.42	3.4	3.28	0.237	1.89	2.58	0.731	0.641
ACTCGTAGGACAAAGGTCAGAGCTACGCCAGTGA	4.29	5.58	4.82	1.14	5.3	2.92	0.244	0.657
TGACCAAGGTGAGCTGAGGTCGTTGATCCAACTC	1.63	1.46	1.17	-0.41	1.52	4.69	1.8	1.7
CGAACTGGGTCATTGACAGGACAGTGAATAGTAA	2.17	4.32	3.3	1.94	2.88	2.41	0.357	1.05
